In PubChem BioAssay AID1813 (Broad Institute, 2009):
Out of some 300,000 compounds screened, about 2,500 (0.83%) were called active. No stated cut-off is given here; in the data, active means inhibition above about 60%; inconclusive means no clear call, values can overlap the other calls; inactive means below that. The list comes from a sample in which actives are over-represented; it also holds similar structures and randomly drawn compounds.

Assay: MLPCN primary screen, SNCA 5' untranslated region (AID 1813);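 further: H4 neuroglioblastoma cells stably carrying SNCA 5'UTR luciferase fusion; 0% = DMSO wells and 100% = positive control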
Conditions: alpha-synuclein 5'UTR reporter, inhibitor activity; stronger effect = higher value; tested at 7.5 µM

Structure (SMILES)	inhibition
COc1ccc(C(=O)NCC2CCCN2S(=O)(=O)c2cccs2)cc1OC (stereo unspecified)	19.5% (inactive)
OCCN1CCN(c2nnc(-c3ccccc3)c3ccccc23)CC1	18.9% (inactive)
O=C(c1ccc(OC2CCN(C/C=C/c3ccc(F)cc3)CC2)cc1)N1CCCCC1	-17.6% (inactive)
CCC(=O)NC(Nc1nc2ccc(C)cc2s1)(C(=O)OC)C(F)(F)F (stereo unspecified)	13% (inactive)
CCOc1cc2[nH]c(=S)n(Cc3ccc(C(=O)N4CCN(C)CC4)cc3)c(=O)c2cc1OCC	86.1% (active)
C=CCn1c(C)cc(C(=O)CN2C(=O)c3ccccc3C2=O)c1C	47.1% (inactive)
COc1ccc(Nc2cc(C)nc(-n3nc(C)cc3C)n2)cc1	92.8% (active)
COc1ccc2nc(N3CCCC(O)C3)c(C#N)cc2c1 (stereo unspecified)	-114% (inactive)
CCOC(=O)C1=C(c2ccc(OC)cc2)C(=O)c2ccccc2C1=O	-17.2% (inactive)
CC1(C(=O)N/N=C/c2cc3c(cc2Br)OCO3)CC1(Br)Br (stereo unspecified)	4.98% (inactive)
CC(C)CNC(=O)COC(=O)c1ccccc1OCC(=O)Nc1ccc(Br)cc1	1.89% (inactive)
CCOc1cccc(OCCCOc2cccc3cccnc23)c1	5.95% (inactive)
CCc1ccc2c(c1)C1(NN=C(c3ccccc3)S1)C(=O)N2 (stereo unspecified)	71.7% (active)
CCCOC1CCCN(C(=O)c2cc(COc3cncc(Cl)c3)on2)C1 (stereo unspecified)	-219% (inactive)
CN(C)c1nc(N)nc(CSc2ccccn2)n1	-19.1% (inactive)
COc1ccc(NC(=O)C(C)SCc2ccccc2)cc1 (stereo unspecified)	-18.2% (inactive)
Cc1nc2cccnc2nc1C	-3.08% (inactive)
O=S(=O)(c1ccc(-c2ccccc2)cc1)N1CCCC1	1.66% (inactive)
CC12CN3CCN(CC(C3)/C1=N\NC(=O)c1ccccc1N)C2	-83.3% (inactive)
CCOC(=O)c1c(C)[nH]c(C)c1S(=O)(=O)N(C)CC(=O)Nc1ccccc1C	23% (inactive)
C/C(CC(=O)Nc1ccc(N(C)C)cc1)=N\NC(=O)c1ccccc1F	-40.2% (inactive)
O=C(NCCCCCCCCCNC(=O)C(F)(F)F)C(F)(F)F	9.8% (inactive)
Cc1cc(Nc2cc(N3CCN(C)CC3)nc(Sc3ccc(NC(=O)C4CC4)cc3)n2)n[nH]1	-50.9% (inactive)

Structure (SMILES)	inhibition
CCC1CO/C(=C(\C(=C(Cl)Cl)N2CCOCC2)[N+](=O)[O-])N1 (stereo unspecified)	-4.02% (inactive)
CCOC(=O)C1=C(C)Nc2nc3ccccc3n2C1c1cccs1 (stereo unspecified)	31.1% (inactive)
Cc1ccc(OCC(=O)Nc2ccccc2Sc2ccc(Cl)cc2)c([N+](=O)[O-])n1	4.28% (inactive)
Cc1cc(OC(=O)c2ccc(OC(C)C)cc2)c([N+](=O)[O-])c(=O)[nH]1	-3.29% (inactive)
Cc1cc(Oc2ccc(Cl)cc2)nc(SCC(=O)c2ccccc2)n1	27.8% (inactive)
COC(=O)c1cc(=O)n(-c2c(Cl)cc(C(F)(F)F)cc2Cl)[nH]1	29.3% (inactive)
Cc1cc(OCc2ccc(C(=O)Nc3ccc(C(=O)O)cc3)o2)ccc1Cl	32.2% (inactive)
CC(=O)c1ccc(Oc2cc(C)nc(-n3nc(C)cc3C)n2)cc1	80.1% (active)
O=C(O)C1CCN(C(=O)c2cc(F)cc3c2OCOC3)CC1	19.4% (inactive)
CC(C)(C)c1cc(C(=O)N/N=C/c2ccc([N+](=O)[O-])s2)n[nH]1	64% (active)
CN(C)CCCN(C(=O)c1ccc(S(=O)(=O)N2CCCCCC2)cc1)c1nc2ccc(Br)cc2s1	75.3% (active)
CCC(C)(C)c1ccc(Oc2ccc(NC(=O)COC(=O)C3=COCCO3)cc2)cc1	90.6% (active)
COc1cccc(Oc2ccc(N)cc2)c1	5.65% (inactive)
COc1ccc2sc(N(CCCN(C)C)C(=O)c3ccc(S(=O)(=O)N(C)C4CCCCC4)cc3)nc2c1	-20% (inactive)
CC1CC(C)CN(C(=O)C2CC(=O)N(c3ccc(F)cc3)C2)C1 (stereo unspecified)	10.4% (inactive)
Cc1cc(C(=O)N/N=C/c2cc([N+](=O)[O-])cc(C)c2O)n[nH]1	-3% (inactive)
O=C(NCc1cccnc1)C12CC3CC(CC(C3)C1)C2	16.2% (inactive)
COC(=O)COc1cccc2c(=O)n(CC(=O)NCc3ccccc3)ccc12	-24.3% (inactive)
COCC(=O)N=Nc1c(O)[nH]c2ccccc12	3.62% (inactive)
COc1cc(SC)ccc1C(=O)Nc1nc(C)cs1	96.2% (active)
Nc1nonc1-n1nnc(C(=O)N/N=C/c2ccccc2O)c1CN1CCCC1	14.3% (inactive)
CC(C)(C)C(=O)Nc1ccc(C(=O)N/N=C/c2ccccc2OC(=O)c2ccc(Cl)cc2Cl)cc1	65.2% (active)
Cc1onc(-c2ccccc2Cl)c1C(=O)NCCn1ccc2ccccc21	29.7% (inactive)

Structure (SMILES)	inhibition
CSc1nc(-c2ccccc2)nc(C(Cl)Cl)n1	114% (active)
CCN(CC)c1ccc(/C=N/NC(=O)c2cnccn2)c(O)c1	72.3% (active)
CC(C)(C)c1ccc(C(=O)NCc2ccco2)cc1	-180% (inactive)
Cc1nnc(N/N=C/c2ccccn2)[nH]c1=O	117% (active)
Cc1cccc(OCC(=O)NCCCNC(=O)c2ccccn2)c1	8.27% (inactive)
COC(=O)c1c(NC(=O)c2ccc(S(=O)(=O)N3CCOCC3)cc2)sc2c1CCN(C(C)C)C2	-85.3% (inactive)
C(=N\Nc1ccc2ccccc2n1)/c1ccc2c(c1)OCO2	88.2% (active)
COc1ccc(C)c(Cn2c(-c3nonc3N)nc3ccccc32)c1	76.2% (active)
Cc1c(Cl)c([N+](=O)[O-])nn1Cc1ccc(C(=O)N/N=C\c2cc(Cl)ccc2O)o1	81.2% (active)
Cc1oc(-c2ccccc2Cl)[n+]([O-])c1C	34.1% (inactive)
Cc1ccc(CC(=O)N(C)CC(=O)N(CC(C)C)c2c(N)n(CC(C)C)c(=O)[nH]c2=O)cc1C	15% (inactive)
Nc1cc(N2CCCCCC2)c2nonc2c1[N+](=O)[O-]	11% (inactive)
CC(C)n1cnc2c(Nc3cccc(Cl)c3)nc(N(CCO)CCCO)nc21	64.7% (active)
COc1ccc(CCNC(=O)CN(C)S(=O)(=O)c2ccc3nc(C)sc3c2)cc1OC	-0.864% (inactive)
COc1ccc(N2CCN(C(=O)CNC(=O)c3ccc(Br)o3)CC2)cc1	0.266% (inactive)
O=S(=O)(NCc1ccc(Cl)cc1Cl)c1cccs1	-22.7% (inactive)
CCOc1ccc(C2C(C(=O)NC)=C(C)Nc3nc4ccccc4n32)cc1OC (stereo unspecified)	10.1% (inactive)
COc1cccc(/C=C/c2ccc3ccccc3n2)c1OC(C)=O	83.1% (active)
CCC1(CC)C(=O)C2=C3C1[C@H](C(=O)OC)C=C(C(=O)OC)C[C@H]3[C@H]1C(=O)N(Cc3ccccc3)C(=O)[C@H]1[C@H]2C (stereo partly specified)	6.19% (inactive)
Cc1ccccc1NC(=O)CCNS(=O)(=O)c1ccc2[nH]c(=O)oc2c1	6.01% (inactive)
O=C(CCCO)N/N=C/c1cc(Br)ccc1O	-18.4% (inactive)
CC(C)(C)NC(=O)NC(=O)CN1CCC(Cc2ccccc2)CC1	17.3% (inactive)
CC(=O)c1c(C)[nH]c(C(=O)COC(=O)c2cccc(S(=O)(=O)N(C)c3ccccc3)c2)c1C	-1.07% (inactive)

Structure (SMILES)	inhibition
CCOC(=O)CSC1=C(C#N)C(c2sccc2C)CC(=O)N1 (stereo unspecified)	75% (active)
O=C(CCN1C(=O)c2ccncc2C1=O)Nc1cc(F)ccc1F	10.3% (inactive)
Cc1cc(C(F)F)nn1CC(=O)NC1CCCCCC1	-7.74% (inactive)
CN(CC(=O)O)S(=O)(=O)c1ccc2oc3ccccc3c2c1	-11.7% (inactive)
CSCc1nnc(NC(=O)c2ccc(S(=O)(=O)N3CCCCC3C)cc2)o1 (stereo unspecified)	14.5% (inactive)
Cc1ccc(NC(=O)CCC(=O)c2ccc(Br)cc2)cc1	1.65% (inactive)
COc1ccc(-c2cn3ccsc3n2)cc1	-105% (inactive)
COc1ccc2c(C(=O)c3ccc(C)cc3)n(CCC(N)=O)[n+]([O-])c2c1	-21.1% (inactive)
Cc1onc(-c2ccccc2Cl)c1C(=O)N(Cc1ccc(N(C)C)cc1)C(C)C	73.1% (active)
CCc1noc(C)c1C(=O)N1CCCC(N2CCN(c3ccc(F)cc3)CC2)C1 (stereo unspecified)	14.8% (inactive)
CN(NC(=O)c1ccccc1)c1nc2ccccc2nc1C(F)(F)F	-26.7% (inactive)
COc1ccccc1N1CCN(C(=O)c2cc(=O)c3cc(C)ccc3o2)CC1	-36.8% (inactive)
CCCc1cc(=O)[nH]c(SCC(=O)c2cc(C)n(CCC)c2C)n1	23.4% (inactive)
COc1ccc(CN2CCC(n3nccc3NC(=O)CCCc3ccccc3)CC2)cc1C	23.5% (inactive)
O=S(=O)(c1ccc(Br)cc1)N1CCC(c2nc3ccccc3[nH]2)CC1	78.3% (active)
Cc1cccn2c(=O)c3cc(C(=O)NCC4CCCO4)c(=N)n(Cc4ccc(F)cc4)c3nc12 (stereo unspecified)	9.52% (inactive)
O=C(O)c1cc2c(cc1NC(=O)c1c(F)cccc1Cl)OCCCO2	23.8% (inactive)
O=C(Nc1ccc(NC(=O)c2ccccc2F)cc1)c1ccccc1F	-42.3% (inactive)
CSc1nnc(NC(=O)c2nc(S(=O)(=O)Cc3ccc(C)cc3)ncc2Cl)s1	-15.6% (inactive)
O=C1CCC([N+](=O)[O-])C(c2ccccc2Br)N1 (stereo unspecified)	0.315% (inactive)
CCOC(=O)c1ccc(NC(=O)c2c(N)n(C)c(=O)[nH]c2=O)cc1	-15.4% (inactive)
CC(C)C(=O)N1CCN(c2nc(-c3ccccc3)c3c(c2C#N)CC(C)(C)OC3)CC1	-10.5% (inactive)
